This is an account of results in PMC7862700, “An all-to-all approach to the identification of sequence-specific readers for epigenetic DNA modifications on cytosine”.

What all share (assay): DAPPL (digital affinity profiling via proximity ligation, sequencing); 10 mM Tris-HCl pH 7.5, 50 mM NaCl, 1 mM DTT, 4% glycerol, room temperature, 30 min; GST-TFs on glutathione beads, 16-mer random dsDNA library, 0.1% formaldehyde crosslink after washing; high values mean tight binding
What all share (details): protein: recombinant; tags: N-terminal GST; dsDNA, one strand shown

One assay deals with T1, FLI1 (Homo sapiens, UniProt Q01543 1-452).
T1 sequence: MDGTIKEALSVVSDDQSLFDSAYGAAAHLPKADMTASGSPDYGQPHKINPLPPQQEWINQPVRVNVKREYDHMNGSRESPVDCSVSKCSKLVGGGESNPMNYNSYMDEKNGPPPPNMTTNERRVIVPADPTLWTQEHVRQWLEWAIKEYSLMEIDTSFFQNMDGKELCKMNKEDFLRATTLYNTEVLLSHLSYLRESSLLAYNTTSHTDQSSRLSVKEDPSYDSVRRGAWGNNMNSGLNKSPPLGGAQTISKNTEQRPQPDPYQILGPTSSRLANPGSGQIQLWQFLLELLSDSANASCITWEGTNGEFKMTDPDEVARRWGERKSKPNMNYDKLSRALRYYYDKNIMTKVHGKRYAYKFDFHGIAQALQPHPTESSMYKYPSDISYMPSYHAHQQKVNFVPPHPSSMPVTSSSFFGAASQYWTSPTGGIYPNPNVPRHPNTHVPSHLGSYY
In short, it runs like this:
(§1)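 The binding signal reported is, for every hexamer, its read frequency for a factor over its read frequency for the tag-only sample. Reads came from pools of yeast-expressed, GST-fused human transcription factors on glutathione beads, barcoded with DNA and mixed with that sample, which were incubated with 200 nmole of a random double-stranded 16-mer DNA library in Tris/NaCl/DTT/glycerol buffer at room temperature for 30 min. After washing, the pools were crosslinked with 0.1% formaldehyde, proximity-ligated with BsaI/T4 ligase for 1 h at 37 °C, PCR-amplified and sequenced on an Illumina NextSeq500.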

Another assay concerns the target T2, ELK1 (Homo sapiens, UniProt P19419 1-428).
T2 sequence: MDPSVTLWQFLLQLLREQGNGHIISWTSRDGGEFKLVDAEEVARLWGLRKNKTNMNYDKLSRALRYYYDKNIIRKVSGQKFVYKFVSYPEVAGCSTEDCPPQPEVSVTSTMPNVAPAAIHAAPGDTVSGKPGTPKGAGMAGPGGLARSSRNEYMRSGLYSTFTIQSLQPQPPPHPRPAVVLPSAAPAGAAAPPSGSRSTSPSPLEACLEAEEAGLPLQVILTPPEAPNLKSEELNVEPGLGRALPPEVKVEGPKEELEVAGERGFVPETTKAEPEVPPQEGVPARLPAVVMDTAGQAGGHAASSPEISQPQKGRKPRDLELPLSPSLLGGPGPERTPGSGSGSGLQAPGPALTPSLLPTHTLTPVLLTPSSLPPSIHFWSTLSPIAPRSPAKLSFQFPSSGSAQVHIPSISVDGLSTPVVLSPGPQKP
In short, it runs like this:
as §1

A further assay has as its target T3, GABPA (Homo sapiens, UniProt Q06546 1-454).
T3 sequence: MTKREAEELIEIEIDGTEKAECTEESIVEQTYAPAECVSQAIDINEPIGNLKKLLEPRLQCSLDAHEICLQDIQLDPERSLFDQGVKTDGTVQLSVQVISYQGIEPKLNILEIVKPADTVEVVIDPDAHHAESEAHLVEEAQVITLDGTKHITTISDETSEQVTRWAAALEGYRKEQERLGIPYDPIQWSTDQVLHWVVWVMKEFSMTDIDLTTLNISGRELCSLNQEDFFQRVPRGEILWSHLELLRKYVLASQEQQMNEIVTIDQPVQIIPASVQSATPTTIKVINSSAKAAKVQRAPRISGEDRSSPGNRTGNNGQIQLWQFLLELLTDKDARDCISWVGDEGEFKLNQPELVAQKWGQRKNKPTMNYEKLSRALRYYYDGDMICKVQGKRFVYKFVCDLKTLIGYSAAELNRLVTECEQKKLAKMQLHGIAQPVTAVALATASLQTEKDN
In outline:
as §1

The target of the next assay is T4, ERG (Homo sapiens, UniProt P11308 1-479).
T4 sequence: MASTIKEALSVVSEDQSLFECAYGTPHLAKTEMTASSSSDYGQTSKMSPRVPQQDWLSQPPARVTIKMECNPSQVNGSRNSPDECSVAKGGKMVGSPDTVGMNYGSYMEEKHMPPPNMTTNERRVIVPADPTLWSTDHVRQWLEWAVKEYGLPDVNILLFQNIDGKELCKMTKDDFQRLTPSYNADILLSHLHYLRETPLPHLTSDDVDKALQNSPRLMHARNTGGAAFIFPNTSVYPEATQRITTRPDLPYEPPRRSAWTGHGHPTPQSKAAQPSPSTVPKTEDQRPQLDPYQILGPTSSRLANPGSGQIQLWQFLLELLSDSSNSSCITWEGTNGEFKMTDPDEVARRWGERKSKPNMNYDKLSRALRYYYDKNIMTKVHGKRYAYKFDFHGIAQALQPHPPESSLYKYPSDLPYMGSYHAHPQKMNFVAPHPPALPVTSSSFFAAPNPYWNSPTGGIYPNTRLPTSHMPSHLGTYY
In short, it runs like this:
as §1

For another assay, the target named is ELF1 (Homo sapiens, UniProt P32519 1-619). In outline:
as §1

A further assay has as its target T5, EHF (Homo sapiens, UniProt Q9NZC4 1-300).
T5 sequence: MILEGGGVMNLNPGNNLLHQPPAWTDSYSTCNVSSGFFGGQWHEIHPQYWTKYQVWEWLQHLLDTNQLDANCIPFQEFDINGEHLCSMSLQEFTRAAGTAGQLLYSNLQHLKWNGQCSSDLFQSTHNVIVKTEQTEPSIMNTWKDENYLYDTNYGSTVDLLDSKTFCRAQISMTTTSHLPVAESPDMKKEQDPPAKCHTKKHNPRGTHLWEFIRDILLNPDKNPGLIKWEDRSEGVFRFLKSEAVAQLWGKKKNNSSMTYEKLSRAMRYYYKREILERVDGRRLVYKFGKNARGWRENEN
In short, it runs like this: as §1

In another assay the target is SPI1 (Homo sapiens, UniProt P17947 1-270). In short, it runs like this:
as §1

In another assay the target is SPIB (Homo sapiens, UniProt Q01892 1-262). In outline: as §1
Chain of SPIB (Q01892 whole entry): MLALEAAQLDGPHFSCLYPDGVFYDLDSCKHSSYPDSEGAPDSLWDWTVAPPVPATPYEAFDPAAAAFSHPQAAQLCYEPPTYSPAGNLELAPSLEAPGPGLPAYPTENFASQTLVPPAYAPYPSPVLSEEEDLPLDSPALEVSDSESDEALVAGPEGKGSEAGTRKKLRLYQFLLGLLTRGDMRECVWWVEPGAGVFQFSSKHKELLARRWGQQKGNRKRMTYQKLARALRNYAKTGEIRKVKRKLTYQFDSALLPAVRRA
The next assay has as its target T6, ELK3 (Homo sapiens, UniProt P41970 1-407).
T6 sequence: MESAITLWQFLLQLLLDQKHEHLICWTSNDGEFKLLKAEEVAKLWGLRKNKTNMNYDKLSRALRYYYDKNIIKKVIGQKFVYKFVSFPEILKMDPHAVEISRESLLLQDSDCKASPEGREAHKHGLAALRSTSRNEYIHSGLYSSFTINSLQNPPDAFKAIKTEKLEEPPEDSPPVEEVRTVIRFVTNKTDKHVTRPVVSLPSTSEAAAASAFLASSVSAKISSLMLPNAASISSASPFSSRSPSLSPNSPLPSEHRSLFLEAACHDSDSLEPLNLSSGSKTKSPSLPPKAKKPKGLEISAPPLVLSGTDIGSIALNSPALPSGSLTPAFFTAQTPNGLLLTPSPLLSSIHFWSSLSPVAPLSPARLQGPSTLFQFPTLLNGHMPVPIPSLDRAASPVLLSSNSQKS
In outline: as §1

The target of another assay is T7, FEV (Homo sapiens, UniProt Q99581 1-238).
T7 sequence: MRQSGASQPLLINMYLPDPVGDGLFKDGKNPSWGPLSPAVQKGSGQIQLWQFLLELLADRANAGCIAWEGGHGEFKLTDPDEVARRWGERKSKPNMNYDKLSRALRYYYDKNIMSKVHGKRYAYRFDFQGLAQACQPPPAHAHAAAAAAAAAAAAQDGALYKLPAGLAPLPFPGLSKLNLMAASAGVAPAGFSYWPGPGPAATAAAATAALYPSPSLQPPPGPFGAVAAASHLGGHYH
In short, it runs like this:
as §1

In a further assay the target is ETV5 (Homo sapiens, UniProt P41161 1-510). In outline: as §1
Chain of ETV5 (P41161 whole entry): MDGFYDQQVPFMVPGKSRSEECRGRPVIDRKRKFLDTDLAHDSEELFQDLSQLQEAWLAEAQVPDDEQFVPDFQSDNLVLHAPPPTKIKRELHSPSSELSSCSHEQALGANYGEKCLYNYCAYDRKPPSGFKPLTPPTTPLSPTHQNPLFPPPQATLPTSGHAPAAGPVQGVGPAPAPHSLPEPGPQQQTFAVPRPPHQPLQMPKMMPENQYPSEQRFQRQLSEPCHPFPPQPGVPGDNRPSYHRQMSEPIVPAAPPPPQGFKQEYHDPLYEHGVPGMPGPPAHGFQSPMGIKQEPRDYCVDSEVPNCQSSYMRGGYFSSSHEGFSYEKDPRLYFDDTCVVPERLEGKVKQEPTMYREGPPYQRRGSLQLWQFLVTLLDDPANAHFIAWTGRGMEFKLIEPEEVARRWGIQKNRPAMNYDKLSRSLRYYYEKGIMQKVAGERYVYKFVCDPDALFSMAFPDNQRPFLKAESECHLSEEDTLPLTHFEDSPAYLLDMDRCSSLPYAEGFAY
For another assay, the target named is T8, SPIC (Homo sapiens, UniProt Q8N5J4 1-248).
T8 sequence: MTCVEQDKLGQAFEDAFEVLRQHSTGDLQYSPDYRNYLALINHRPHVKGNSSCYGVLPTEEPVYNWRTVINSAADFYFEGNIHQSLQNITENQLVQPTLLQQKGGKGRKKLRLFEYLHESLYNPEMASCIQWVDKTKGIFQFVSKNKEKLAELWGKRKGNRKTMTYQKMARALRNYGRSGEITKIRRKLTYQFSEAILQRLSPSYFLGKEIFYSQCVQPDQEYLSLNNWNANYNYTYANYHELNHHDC
In outline:
as §1

In a further assay the target is ELF4 (Homo sapiens, UniProt Q99607 1-663). In short, it runs like this:
as §1

In another assay the target is T9, ELK4 (Homo sapiens, UniProt P28324-2 1-405).
T9 sequence: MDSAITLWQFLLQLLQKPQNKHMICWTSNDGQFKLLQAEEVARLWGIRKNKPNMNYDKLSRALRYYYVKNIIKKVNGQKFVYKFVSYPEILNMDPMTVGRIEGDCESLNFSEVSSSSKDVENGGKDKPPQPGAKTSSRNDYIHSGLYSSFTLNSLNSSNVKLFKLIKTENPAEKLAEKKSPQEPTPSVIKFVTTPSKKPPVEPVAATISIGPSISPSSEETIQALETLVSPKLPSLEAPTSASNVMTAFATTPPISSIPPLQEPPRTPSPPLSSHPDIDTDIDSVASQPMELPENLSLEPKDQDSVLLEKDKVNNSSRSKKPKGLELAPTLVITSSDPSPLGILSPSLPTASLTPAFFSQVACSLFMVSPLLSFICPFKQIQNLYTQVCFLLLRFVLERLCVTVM
In outline:
as §1

The target of the next assay is T10, ETV2 (Homo sapiens, UniProt O00321 1-342).
T10 sequence: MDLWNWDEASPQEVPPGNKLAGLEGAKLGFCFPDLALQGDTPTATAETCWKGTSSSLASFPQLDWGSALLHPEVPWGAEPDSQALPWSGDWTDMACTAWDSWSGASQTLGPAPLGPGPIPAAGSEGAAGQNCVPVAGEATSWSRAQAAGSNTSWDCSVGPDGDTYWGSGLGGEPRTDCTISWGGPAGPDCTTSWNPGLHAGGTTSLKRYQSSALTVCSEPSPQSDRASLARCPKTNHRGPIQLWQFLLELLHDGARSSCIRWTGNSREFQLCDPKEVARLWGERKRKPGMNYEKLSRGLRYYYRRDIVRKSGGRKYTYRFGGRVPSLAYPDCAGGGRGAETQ
In short, it runs like this:
as §1

Another assay addresses T11, ELF3 (Homo sapiens, UniProt P78545 1-371).
T11 sequence: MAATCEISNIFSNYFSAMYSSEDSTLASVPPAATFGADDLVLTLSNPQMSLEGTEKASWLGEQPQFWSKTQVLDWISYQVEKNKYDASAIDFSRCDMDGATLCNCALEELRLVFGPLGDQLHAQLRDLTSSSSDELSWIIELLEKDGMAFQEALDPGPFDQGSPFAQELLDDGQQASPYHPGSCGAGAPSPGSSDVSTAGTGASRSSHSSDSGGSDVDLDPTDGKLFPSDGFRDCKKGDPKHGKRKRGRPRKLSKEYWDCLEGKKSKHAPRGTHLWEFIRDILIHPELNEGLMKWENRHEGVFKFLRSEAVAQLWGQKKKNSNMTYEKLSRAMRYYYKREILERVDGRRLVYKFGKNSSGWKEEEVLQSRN
In short, it runs like this:
as §1

In the next assay the target is ETV1 (Homo sapiens, UniProt P50549 1-477). In short, it runs like this: as §1
Chain of ETV1 (P50549 whole entry): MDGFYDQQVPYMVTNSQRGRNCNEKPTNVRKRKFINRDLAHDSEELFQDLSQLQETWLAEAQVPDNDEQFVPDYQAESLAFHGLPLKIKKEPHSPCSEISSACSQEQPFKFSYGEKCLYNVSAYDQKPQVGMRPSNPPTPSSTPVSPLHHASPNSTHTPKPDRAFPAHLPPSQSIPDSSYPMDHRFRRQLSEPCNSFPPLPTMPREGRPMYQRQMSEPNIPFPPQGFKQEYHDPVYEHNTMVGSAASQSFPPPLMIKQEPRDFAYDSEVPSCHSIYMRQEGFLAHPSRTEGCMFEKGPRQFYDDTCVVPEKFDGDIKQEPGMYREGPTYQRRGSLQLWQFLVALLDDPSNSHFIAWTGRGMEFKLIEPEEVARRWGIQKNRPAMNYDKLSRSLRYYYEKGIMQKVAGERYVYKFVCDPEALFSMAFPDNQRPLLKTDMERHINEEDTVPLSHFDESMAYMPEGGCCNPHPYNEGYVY

Chain of ELF1 (P32519 whole entry): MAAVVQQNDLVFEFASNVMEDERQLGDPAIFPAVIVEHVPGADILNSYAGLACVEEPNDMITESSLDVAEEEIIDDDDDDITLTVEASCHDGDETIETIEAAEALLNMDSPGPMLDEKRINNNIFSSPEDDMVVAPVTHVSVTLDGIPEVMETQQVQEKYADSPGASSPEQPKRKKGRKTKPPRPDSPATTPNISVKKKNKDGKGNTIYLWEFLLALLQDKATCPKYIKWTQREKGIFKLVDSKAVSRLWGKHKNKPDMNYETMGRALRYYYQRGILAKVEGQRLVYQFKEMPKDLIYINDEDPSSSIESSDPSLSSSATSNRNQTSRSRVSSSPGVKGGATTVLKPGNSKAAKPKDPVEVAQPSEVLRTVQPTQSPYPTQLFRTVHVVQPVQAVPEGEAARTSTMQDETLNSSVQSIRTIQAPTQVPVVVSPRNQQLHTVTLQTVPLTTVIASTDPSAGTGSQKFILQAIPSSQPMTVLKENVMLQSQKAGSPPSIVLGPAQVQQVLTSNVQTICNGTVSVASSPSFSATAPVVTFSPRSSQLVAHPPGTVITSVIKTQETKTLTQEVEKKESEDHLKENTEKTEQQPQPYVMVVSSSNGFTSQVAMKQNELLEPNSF
Chain of ELF4 (Q99607 whole entry): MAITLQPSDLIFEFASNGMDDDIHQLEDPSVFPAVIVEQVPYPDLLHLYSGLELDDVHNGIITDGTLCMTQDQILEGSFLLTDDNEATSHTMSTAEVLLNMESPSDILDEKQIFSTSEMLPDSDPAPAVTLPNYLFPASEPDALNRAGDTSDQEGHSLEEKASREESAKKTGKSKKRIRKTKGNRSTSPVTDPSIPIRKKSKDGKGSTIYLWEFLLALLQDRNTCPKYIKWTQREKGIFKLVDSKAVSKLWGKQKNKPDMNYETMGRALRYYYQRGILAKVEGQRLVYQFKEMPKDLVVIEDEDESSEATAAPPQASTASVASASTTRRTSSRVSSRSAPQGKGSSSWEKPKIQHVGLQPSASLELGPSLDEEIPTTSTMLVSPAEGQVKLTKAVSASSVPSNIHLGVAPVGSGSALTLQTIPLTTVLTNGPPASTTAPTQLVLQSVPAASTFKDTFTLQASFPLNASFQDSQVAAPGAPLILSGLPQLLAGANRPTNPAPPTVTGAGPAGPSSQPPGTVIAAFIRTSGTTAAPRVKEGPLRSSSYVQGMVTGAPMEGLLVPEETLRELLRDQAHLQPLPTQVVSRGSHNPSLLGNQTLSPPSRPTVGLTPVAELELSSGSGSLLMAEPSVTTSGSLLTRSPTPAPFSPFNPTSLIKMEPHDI

Consider CTCCGT, for which the binding signal was 1.32 fold enrichment (6-mer frequency, TF over GST control) with FLI1; 1.28 fold enrichment (6-mer frequency, TF over GST control) with ELK1; 1.22 fold enrichment (6-mer frequency, TF over GST control) with GABPA; 1.16 fold enrichment (6-mer frequency, TF over GST control) with ERG; 1.21 fold enrichment (6-mer frequency, TF over GST control) in the assay with ELF1; 1.15 fold enrichment (6-mer frequency, TF over GST control) with EHF. Besides, the binding signal in the assay with SPI1 is 1.19 fold enrichment (6-mer frequency, TF over GST control); with SPIB it was 1.13 fold enrichment (6-mer frequency, TF over GST control); in the assay with ELK3, 1.38 fold enrichment (6-mer frequency, TF over GST control); with FEV, 1.14 fold enrichment (6-mer frequency, TF over GST control); with ETV5 it was 1.24 fold enrichment (6-mer frequency, TF over GST control); with SPIC it was 1.14 fold enrichment (6-mer frequency, TF over GST control). The binding signal with ELF4 is 1.3 fold enrichment (6-mer frequency, TF over GST control); with ELK4, 1.37 fold enrichment (6-mer frequency, TF over GST control); with ETV2 it was 1.17 fold enrichment (6-mer frequency, TF over GST control); with ELF3 it was 1.13 fold enrichment (6-mer frequency, TF over GST control); in the assay with ETV1, 1.15 fold enrichment (6-mer frequency, TF over GST control).
For the sequence TTGGCC, the binding signal is 1.22 fold enrichment (6-mer frequency, TF over GST control) in the assay with FLI1; 1.24 fold enrichment (6-mer frequency, TF over GST control) with ELK1; 1.23 fold enrichment (6-mer frequency, TF over GST control) with GABPA; 1 fold enrichment (6-mer frequency, TF over GST control) with ERG; 1.1 fold enrichment (6-mer frequency, TF over GST control) with ELF1; 1.17 fold enrichment (6-mer frequency, TF over GST control) with EHF. For the same sequence, the binding signal was 1.08 fold enrichment (6-mer frequency, TF over GST control) in the assay with SPI1; 1.16 fold enrichment (6-mer frequency, TF over GST control) in the assay with SPIB; 1.12 fold enrichment (6-mer frequency, TF over GST control) with ELK3; 1.14 fold enrichment (6-mer frequency, TF over GST control) with FEV; 1.12 fold enrichment (6-mer frequency, TF over GST control) with ETV5; 1.06 fold enrichment (6-mer frequency, TF over GST control) with SPIC. Further, the binding signal with ELF4 is 1.18 fold enrichment (6-mer frequency, TF over GST control); with ELK4, 1.08 fold enrichment (6-mer frequency, TF over GST control); with ETV2, 1.08 fold enrichment (6-mer frequency, TF over GST control); with ELF3, 1.12 fold enrichment (6-mer frequency, TF over GST control); in the assay with ETV1, 1.02 fold enrichment (6-mer frequency, TF over GST control).
